Screens deposited in PubChem BioAssay by National Center for Advancing Translational Sciences (NCATS).
Rab9 promoter act = activators of Rab9 promoter | Huh7 Rab9 promoter-luciferase reporter, luminescence, 24 h | Potency, µM (top dose mostly 9.22 µM), inactives show at the top dose activation, negative = inhibition, actives largely listed as activators | actives 2.8% (n = 320,000) | AID 485297; further: % of control where 0% means no effect; nearly all actives have a fitted effect of over 60% in size
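Measured in stably transfected Huh7 cells bearing a Rab9 promoter–luciferase construct: 24 h compound treatment at 37 °C, followed by luminescence detection.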
ELG1 DNA repair = inhibitors of ELG1-dependent DNA repair in HEK293T cells. AID 504467. HEK293T ELG1-luciferase reporter, luminescence, 16 h; DNA damage induced by 5-fluorouridine. actives 2.3% (n = 330,000). Potency, µM (titrated, usually from 46.1 µM), without a hit: at the highest dose activity change, negative = inhibition, actives largely listed as inhibitors; further: on the % scale 0 is the no-effect control and ±100 the full control effect; nearly all actives have a fitted effect of over 55% in size
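In this reporter screen, reduction of luminescence relative to DMSO vehicle indicated activity. Compounds and 5-fluorouridine were added together to 2,000 cells per well, incubated for 16 hr at 37 °C, then developed with ONE-Glo.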
FLuc counter = firefly luciferase modulation, counter-screen for miR-21 project. P08659. Potency, µM (doses to about 57.5 µM), for the others: top-dose activity change, negative = inhibition, most hits filed as inhibitors. actives 6.9% (n = 360,000). purified FLuc, Km substrates, luminescence inhibition;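 further: plate controls were vehicle for no effect and reference inhibitor for full effect; nearly all actives have a fitted effect of over 55% in size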
Target sequence (P08659 whole entry, looked up): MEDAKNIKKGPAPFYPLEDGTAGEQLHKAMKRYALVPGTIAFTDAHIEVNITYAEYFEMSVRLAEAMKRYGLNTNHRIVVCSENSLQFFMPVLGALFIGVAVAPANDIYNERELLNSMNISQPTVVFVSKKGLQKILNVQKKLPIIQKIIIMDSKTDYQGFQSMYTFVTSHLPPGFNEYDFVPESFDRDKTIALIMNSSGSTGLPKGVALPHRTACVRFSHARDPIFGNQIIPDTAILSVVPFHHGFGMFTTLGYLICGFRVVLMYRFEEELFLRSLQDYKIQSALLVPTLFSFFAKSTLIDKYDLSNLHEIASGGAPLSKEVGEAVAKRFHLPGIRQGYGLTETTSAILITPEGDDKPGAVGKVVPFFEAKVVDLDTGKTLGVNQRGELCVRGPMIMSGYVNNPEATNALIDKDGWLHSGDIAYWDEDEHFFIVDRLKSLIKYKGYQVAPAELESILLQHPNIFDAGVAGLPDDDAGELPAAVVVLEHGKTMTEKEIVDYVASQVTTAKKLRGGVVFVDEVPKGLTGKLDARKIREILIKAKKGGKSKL
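Purified P. pyralis luciferase, 10 nM final, with Km-level 10 uM D-luciferin and 10 uM ATP in 50 mM Tris acetate pH 7.5, 10 mM Mg acetate, 0.01% Tween-20, 0.05% BSA; 6-point qHTS titration about 60 µM downward; luminescence read.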
NPC1 promoter act = activators of NPC1 promoter; Huh7 NPC1 promoter luciferase reporter, 24 h; Potency, µM (series often up to 9.22 µM), for the others: at the highest dose activation, most hits filed as activators; AID 485313; actives 2.4% (n = 320,000); further: % of control where 0% means no effect; nearly all actives have a fitted effect of over 60% in size
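Readout is luciferase luminescence, reflecting NPC1 promoter activation in stably transfected Huh7 cells after 24 h compound exposure at 37 °C in reduced-serum medium with 10% FBS.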
SMN2 splice enh = enhancers of SMN2 splice variant expression | Potency, µM (top dose mostly 46.1 µM), for inactives: at the highest dose activity change, positive = activation, most hits filed as activators | HEK293 SMN2-luciferase splicing reporter, luminescence, 30-36 h | actives 2.8% (n = 210,000) | AID 1458; further: % of control where 0% means no effect; nearly all actives have a fitted effect of over 55% in size
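HEK293 cells carry an SMN2 minigene-luciferase reporter in which exon 7 inclusion puts luciferase in frame. Cells were seeded at 2000 cells/well, attached for 10-12 hours, then exposed to compounds for 30-36 hours at 37C before ONE-Glo luminescence.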
ELG1 genotoxic = induces genotoxicity in HEK293T cells with luciferase-tagged ELG1 | HEK293T ELG1-luciferase reporter, luminescence, 16 h | Potency, µM (doses to about 46 µM), inactives show at the highest dose activity change, positive = activation, most hits filed as activators | actives 1.3% (n = 330,000); further: % of control where 0% means no effect; nearly all actives have a fitted effect of over 60% in size
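DMSO vehicle served as control against compound-treated ELG1-luciferase HEK293T cells; exposure lasted 16 hr at 37 °C and 5% CO2, followed by ONE-Glo luminescence detection after 30 min.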
* hit, by the source's call; [ ] = another dose, or the depositor's remark. The list is not random: actives were taken first. Their share in the collection is about 9.2%. The call rests on the fitted dose curve; in most records, active means well fitted curve in the direction sought with a large enough effect; inconclusive means small, poorly fitted or top-dose-only effect, or another doubt; inactive means no such curve, though single readings can be large; an effect the other way counts as inactive or inconclusive. Potency means the concentration at half of the fitted maximal effect.

For Cc1csc(NC(=O)c2ccc(S(=O)(=O)N3CCCC3)cc2)n1 the results were Rab9 promoter act 18%, ELG1 DNA repair -12%, FLuc counter inconclusive, NPC1 promoter act 18% and ELG1 genotoxic -3%.
For COc1ccc(CCNC(=O)c2ccc3c(c2)N(Cc2cc(C)ccc2C)C(=O)c2ccccc2S3=O)cc1OC (stereo not given) the results were FLuc counter -6% and SMN2 splice enh -10%.
CC(C)(C)NCC(O)COc1cccc2c1CCC(=O)N2 (stereo not given) was read as Rab9 promoter act -2%, ELG1 DNA repair 11%, FLuc counter 2%, NPC1 promoter act 4% and ELG1 genotoxic -7%.
Screening CCN(Cc1ccccc1)S(=O)(=O)c1cc(C(=O)NC(C)C2CC3CCC2C3)ccc1OC (stereo not given) returned Rab9 promoter act -11%, ELG1 DNA repair 6.5µM*, FLuc counter 3%, NPC1 promoter act -8%, SMN2 splice enh -45% and ELG1 genotoxic -4%.
COc1ccc(NC(=O)O/N=C/c2ccccc2Cl)cc1 was read as Rab9 promoter act -2%, ELG1 DNA repair inconclusive, FLuc counter 30µM*, NPC1 promoter act 4% and ELG1 genotoxic 16%.
For CC(C)c1ccc(NC(=O)C2CCCN2S(=O)(=O)c2ccc3nc(-c4ccccc4)[nH]c3c2)cc1 (stereo not given) the results were FLuc counter -7%.
For COc1c(C(=O)NNC(=O)c2ccccc2)csc1Br the results were Rab9 promoter act 2.8µM*, ELG1 DNA repair inconclusive, FLuc counter 11µM*, NPC1 promoter act inconclusive and ELG1 genotoxic inconclusive.
CCc1ccc(OCCSc2nc(-c3cccc(C)c3)nc3cc(=O)[nH]n23)cc1 was read as FLuc counter -17%.
For O=[N+]([O-])c1cc(-c2nc(-c3ccncc3)no2)cc([N+](=O)[O-])c1 the results were Rab9 promoter act 26%, ELG1 DNA repair -3%, FLuc counter 3%, NPC1 promoter act 17% and ELG1 genotoxic -4%.
`CCCCc1cc2c(cn1)C(=O)C(C)(OC(C)=O)C(=O)C2` (stereo not given) gave SMN2 splice enh 2%[9.22 µM].
`COc1ccc(C)cc1S(=O)(=O)Nc1cccc(-c2ccc(N3CCC(C)CC3)nn2)c1` gave FLuc counter 2.4µM*.
Cc1ccc(CNC(=O)CSc2nc3c(sc4ccccc43)c(=O)n2CCCOC(C)C)cc1 was read as FLuc counter -2%.
OC(c1ccccc1)c1nc2ccccc2n1Cc1c(F)cccc1Cl (stereo not given) was read as FLuc counter -2% and SMN2 splice enh 9%.
O=C(Nc1ccc2nc(-c3ccc(Br)o3)[nH]c2c1)c1ccco1 was read as Rab9 promoter act inconclusive, ELG1 DNA repair -5%, FLuc counter 5.4µM*, NPC1 promoter act inconclusive, SMN2 splice enh -2% and ELG1 genotoxic -1%.
For COc1ccc(C(=O)N2CCN(CCCc3ccccc3)CC2)cc1OC the results were Rab9 promoter act -2%, ELG1 DNA repair -22%, FLuc counter -3%, NPC1 promoter act 0% and ELG1 genotoxic -4%.
For COc1ccc(Cl)cc1C(=O)Nc1ccc2c(c1)OCCO2 the results were Rab9 promoter act 26%, ELG1 DNA repair inconclusive, FLuc counter 1.9µM*, NPC1 promoter act inconclusive and ELG1 genotoxic inconclusive.
For O=C1c2ccccc2C(=O)N1OCc1cccc(Cl)c1 the results were Rab9 promoter act 4%, ELG1 DNA repair inconclusive, FLuc counter 19µM*, NPC1 promoter act 0%, SMN2 splice enh -20% and ELG1 genotoxic 3%.
Screening CCN1CCN(C(=O)c2nn(-c3ccc(C)cc3)c(=O)c3c2c2ccccc2n3C)CC1 returned Rab9 promoter act 1%, ELG1 DNA repair 18%, FLuc counter 4%, NPC1 promoter act 6%, SMN2 splice enh 25µM* and ELG1 genotoxic 7%.
`Cc1ccc(-n2ncc(Cl)c2C(=O)NCc2ccccc2)cc1` gave Rab9 promoter act inconclusive, ELG1 DNA repair inconclusive, FLuc counter 11µM*, NPC1 promoter act inconclusive and ELG1 genotoxic inconclusive.
Screening CC(C)Cn1c(N)c(C(=O)COC(=O)c2cc(C3CC3)nc3ccccc23)c(=O)n(C)c1=O returned Rab9 promoter act -1%, ELG1 DNA repair 23µM*, FLuc counter -1%, NPC1 promoter act -5%, SMN2 splice enh -35% and ELG1 genotoxic -5%.
`Cc1cc(-c2ccc(C)c(S(=O)(=O)N3CCCC(C)C3)c2)on1` (stereo not given) gave FLuc counter 5%.
Screening COc1ccc(NC(=O)NCCn2nnc3cc(S(=O)(=O)N(C)C)ccc32)cc1 returned FLuc counter -2%.
For CCc1cc(C(=O)OC)c(NC(=O)CN2CCN(C(=O)c3ccco3)CC2)s1 the results were Rab9 promoter act 7%, ELG1 DNA repair 10µM*, FLuc counter 1%, NPC1 promoter act -2% and ELG1 genotoxic -19%.
`Cn1c(=O)c2c(nc(NCc3ccc4c(c3)OCO4)n2C)n(C)c1=O` gave Rab9 promoter act -1%, ELG1 DNA repair 4%, FLuc counter 1%, NPC1 promoter act -1%, SMN2 splice enh 32µM* and ELG1 genotoxic -2%.
O=C(NCCSc1ccccn1)c1ccc(Cl)cc1 was read as Rab9 promoter act 0.63µM*, ELG1 DNA repair inconclusive, FLuc counter 3.4µM*, NPC1 promoter act 0.63µM*, SMN2 splice enh 2.2µM* and ELG1 genotoxic inconclusive.
`COc1ccc(OC)c2c1sc(=NC(=O)c1ccco1)n2C` gave Rab9 promoter act 4%, ELG1 DNA repair -19%, FLuc counter -2%, NPC1 promoter act 17%, SMN2 splice enh 28% and ELG1 genotoxic inconclusive.
For Cc1ccc(OCC(=O)Nc2ccc(S(=O)(=O)Nc3cc(C)on3)cc2)c(Br)c1 the results were FLuc counter 21µM* and SMN2 splice enh -3%.
O=C(CN1C(=O)/C(=C/c2cccc(Cl)c2)SC1=S)NC1C=CS(=O)(=O)C1 (stereo not given) was read as Rab9 promoter act -1%, ELG1 DNA repair 15%, FLuc counter 2.7µM*, NPC1 promoter act -1% and ELG1 genotoxic 9%.
